The list is not random: actives were taken first. Their share in the collection is about 2.2%.
TDP43 rescue – qHTS of TDP-43 Inhibitors; Potency, µM (titrated, usually from 46.1 µM), actives largely listed as activators; actives 1.8% (n = 410,000); TDP-43 expressing yeast growth rescue, BacTiter-Glo, 24 h; note: nearly all actives have a fitted effect of over 50% in size
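Readout is BacTiter-Glo luminescence of cell growth, so inhibitors register as activators. TDP-43-expressing yeast at OD600=0.02 in galactose medium, after raffinose pregrowth to mid-log, were incubated with compound for 24 hr at 30 deg C.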
aSyn rescue – qHTS of alpha-syn Inhibitors; Yeast expressing alpha-synuclein, growth rescue, BacTiter-Glo, 24 h; Potency, µM (highest dose often 46.1 µM), actives largely listed as activators; actives 0.14% (n = 370,000); note: nearly all actives have a fitted effect of over 65% in size
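Rescue of yeast growth: cells expressing toxic alpha-synuclein, induced in galactose at OD600 0.02, incubated with compound 24 h at 30 C. ATP luminescence quantified growth; inhibitors of toxicity appear as activators.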
Mito fusion yeast – qHTS Assay for Small Molecule Inhibitors of Mitochondrial Division or Activators of Mitochondrial Fusion | S. cerevisiae fusion-defective mutant growth rescue, CellTiterGlo 48 h | Potency, µM (top dose mostly 46.1 µM), most hits filed as activators | actives 0.23% (n = 320,000) | AID 485298, 2010; note: nearly all actives have a fitted effect of over 45% in size
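Compounds are tested for their ability to restore growth of mitochondrial fusion-defective yeast strains at non-permissive 37C in YPEG medium over 48 hours. Viability is quantified by luciferase luminescence.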
FUS yeast rescue – qHTS for Suppressors of FUS Proteinopathy: Primary screen using FUS-linked yeast assay. S. cerevisiae FUS-expressing, growth rescue, OD600, 24 h. Potency, µM (top dose mostly 76.6 µM), most hits filed as activators. actives 0.24% (n = 390,000); note: nearly all actives have a fitted effect of over 55% in size
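S. cerevisiae expressing FUS from galactose induction served as the toxicity model. Growth after 24hr at 30C, read as absorbance at 600 nm, indicates suppression of toxicity; compounds dosed at several concentrations.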
Abeta yeast res – qHTS for compounds that reverse cellular toxicity of Amyloid beta (A-beta) peptide in yeast: Primary Screen; yeast expressing A-beta42, growth rescue, OD600, 48 h; response scale: 0% DMSO, 100% iron-clioquinol control; Potency, µM (doses to about 46.1 µM), most hits filed as activators; actives 0.063% (n = 410,000); AID 1347071, 2019; note: nearly all actives have a fitted effect of over 55% in size
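Yeast A-beta toxicity model in growth medium with pinned compounds, 48 h at 30 C; growth read as absorbance at 600 nm. Normalized to FeCl3/clioquinol equimolar mix (positive) and DMSO (negative).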
A number is an active result; ! = not active in a repeat; [ ] = dose if it differs, or a comment. Calls come from the whole dose curve; as a rule, active = well fitted curve in the direction sought with a large enough effect; inconclusive = small, poorly fitted or top-dose-only effect, or another doubt; inactive = no such curve, though single readings can be large; an effect the other way counts as inactive or inconclusive.

For CC1(C)CC(=O)C(N=Nc2cc(Cl)c(Cl)c(Cl)c2)=C(O)C1 the results were TDP43 rescue inactive, aSyn rescue inactive, Mito fusion yeast inactive, FUS yeast rescue inactive and Abeta yeast res inactive.
CCOc1ccc(CCNC(=O)Cn2ccc3cc(S(=O)(=O)N4CCCCC4)ccc32)cc1 was read as TDP43 rescue inactive, FUS yeast rescue 17.8µM and Abeta yeast res inactive.
`O=C1NC2(CCCCCC2)N=C1c1ccc(F)cc1` gave TDP43 rescue 15.8µM, aSyn rescue inactive, Mito fusion yeast inactive, FUS yeast rescue inactive and Abeta yeast res inactive.
For Fc1ccc(NC(=S)Nc2ccc(F)c(Cl)c2)cc1Cl the results were TDP43 rescue inactive, aSyn rescue inactive, Mito fusion yeast inactive, FUS yeast rescue inactive and Abeta yeast res inactive.
`O=C(Nc1ccc(Br)cc1F)C(NS(=O)(=O)c1cccc2nsnc12)c1ccccc1` (stereo not drawn) gave TDP43 rescue inactive, FUS yeast rescue inactive and Abeta yeast res inactive.
`CCn1c(-c2csc3ccccc23)n[nH]c1=S` gave TDP43 rescue 22µM, aSyn rescue inactive, Mito fusion yeast inactive and Abeta yeast res inactive.
For C[C@H]1COc2cc(N3CCCC3)ccc2S(=O)(=O)N1C the results were FUS yeast rescue inactive.
O=C(Nc1ccc2ncccc2c1)c1ccccc1 was read as TDP43 rescue inactive, aSyn rescue inactive, Mito fusion yeast inactive, FUS yeast rescue inactive and Abeta yeast res inactive.
Screening CCC(=O)N(CC)c1nc(-c2ccc(OC)cc2)cs1 returned TDP43 rescue 5.01µM, aSyn rescue inactive, Mito fusion yeast inactive, FUS yeast rescue inactive and Abeta yeast res inactive.
O=C(COc1ccc(Cl)cc1Cl)NNC(=S)NCc1ccco1 was read as TDP43 rescue inactive, aSyn rescue inactive, Mito fusion yeast inactive, FUS yeast rescue inactive and Abeta yeast res inconclusive.
`Clc1cccc(CSc2nnc(-c3ccccn3)n2Cc2ccco2)c1` gave TDP43 rescue 20µM, aSyn rescue inactive, Mito fusion yeast inactive, FUS yeast rescue inconclusive and Abeta yeast res inactive.
Screening Cc1ccc(CSc2nc3c(c(SCC(=O)O)n2)CCCC3)cc1 returned TDP43 rescue 35.5µM, aSyn rescue inactive, Mito fusion yeast inactive, FUS yeast rescue inactive and Abeta yeast res inactive.
Screening CCOc1cccc(NC(=O)C2CC(=O)N(C)C(=Nc3cccc(OC)c3)S2)c1 (stereo not drawn) returned TDP43 rescue 35.5µM, FUS yeast rescue inconclusive and Abeta yeast res inactive.
Screening O=C(NC(=S)Nc1ccc(F)c(Cl)c1)C1CC1 returned TDP43 rescue 3.2µM, aSyn rescue inactive, Mito fusion yeast inactive, FUS yeast rescue inactive and Abeta yeast res inconclusive.
`COc1ccccc1OCC(=O)NCC1(N(C)C)CCCCC1` gave TDP43 rescue inactive[9.22 µM], FUS yeast rescue inactive and Abeta yeast res inactive.
CCN(CC)C(=O)c1sc2c(c1C)c(=O)n(-c1ccc(OC)cc1OC)c(=O)n2CC(=O)c1ccc(Cl)cc1 was read as TDP43 rescue inactive, FUS yeast rescue 20µM and Abeta yeast res inactive.
Screening COc1ccccc1C(=O)COC(=O)c1cccc(-n2cnnn2)c1 returned TDP43 rescue inactive, aSyn rescue inactive, Mito fusion yeast inactive, FUS yeast rescue inactive and Abeta yeast res inactive.
`CCCc1c(-c2ccc(O)cc2)nn(-c2ccc(O)cc2)c1-c1ccc(O)cc1` gave TDP43 rescue inconclusive, aSyn rescue inactive, Mito fusion yeast 16µM!, FUS yeast rescue inactive and Abeta yeast res inactive.
Screening CSc1ccc(S(=O)(=O)NCc2ccccc2C)cc1 returned TDP43 rescue 14µM, aSyn rescue inactive, Mito fusion yeast inactive, FUS yeast rescue inactive and Abeta yeast res inactive.
`CC(C)C[C@H](NC(=O)c1nc[nH]c1C(=O)NC1CCN(C(=O)OC(C)(C)C)CC1)C(=O)OCc1ccccc1` gave TDP43 rescue inactive, aSyn rescue inactive, Mito fusion yeast inactive, FUS yeast rescue inconclusive and Abeta yeast res inactive.

From PubChem
